From PubChem BioAssay
The source made the active and inactive calls.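 The calls were made as follows, unless noted: active = inhibition above 20% together with a positive visual image hit; inconclusive = visual image hit but inhibition not above 20%; inactive = no visual image hit.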

Legend:
[1] = inhibitors of TNFa-induced NFkB p65 translocation, primary screen, imaging, HUVEC, MLSMR starter and 10KST1 sets (AID 438); details: HUVEC TNFa-induced p65 nuclear translocation; cell count: measured here: nuclei count (cytotoxicity indicator), at 2.08 µM; inhibition: at 2 µM, stronger effect = higher value, 0% TNFa-plus-vehicle, 100% no-TNFa wells;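 also: compound added about 3h40 before a 20 min TNFalpha stimulation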;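 as to inhibition: signal is the nuclear over cytoplasmic p65 intensity ratio per well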
[2] = reduction of polyQ htt aggregates in cells – imaging, exon1htt(103Q)mCFP cells, high-content imaging, primary screen (AID 483;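 active = visual image review flags a hit and inhibition of aggregation exceeds 20%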;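 also: compound exposure lasted 3 days before fixation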;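 as to nuclei count: percent of the per-plate median nuclei count of sample wells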); details: exon1htt(103Q)mCFP cell line, aggregate imaging, at 2 µM; inhibition of aggregation: stronger effect = higher value; nuclei count: measured here: cell count, toxicity
[3] = endothelial E-selectin expression blockers – imaging, HUVEC, immunofluorescence, MLSMR starter and 10KST1 sets, primary screen (AID 487;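 active = visually confirmed hit in the image check and inhibition above 20%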;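 as to inhibition: signal is fraction of cell area covered by stained E-selectin grains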;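 as to nuclei count: 100% = median nuclei count of all wells on the same plate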); details: HUVEC TNFalpha-induced E-selectin immunofluorescence imaging, at 2 µM; inhibition: stronger effect = higher value; nuclei count: measured here: cell number, toxicity
[4] = target: Voltage-gated potassium channel subunit beta-2 (Rattus norvegicus) (UniProt P62483); experiment: inhibitors of rat Kvbeta2 reductase activity – biochemical, NADPH fluorescence, primary screen (AID 622;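 active = fluorescence slope higher than the sample average by over 3 SD, cut at about -0.22 in these data, passing the limit was not always enough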;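 also: slope of raw intensity against log time taken from 70 to 1610 s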); details: recombinant KvBeta, 4-cyanobenzaldehyde reduction, at 10 µM, stronger effect = higher value
Chain of Voltage-gated potassium channel subunit beta-2 (Rattus norvegicus) (P62483 whole entry, looked up): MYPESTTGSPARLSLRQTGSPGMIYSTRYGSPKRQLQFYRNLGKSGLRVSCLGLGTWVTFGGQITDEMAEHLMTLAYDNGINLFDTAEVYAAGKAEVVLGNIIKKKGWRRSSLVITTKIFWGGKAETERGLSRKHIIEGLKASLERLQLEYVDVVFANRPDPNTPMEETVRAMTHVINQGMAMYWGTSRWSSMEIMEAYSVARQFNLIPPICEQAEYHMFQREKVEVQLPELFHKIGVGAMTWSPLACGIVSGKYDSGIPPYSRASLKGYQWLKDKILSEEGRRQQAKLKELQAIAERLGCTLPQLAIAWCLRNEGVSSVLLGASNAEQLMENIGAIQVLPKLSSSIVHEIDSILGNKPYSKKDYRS

[5] = target: Voltage-gated potassium channel subunit beta-2 (Rattus norvegicus) (UniProt P62483); experiment: enhancers of rat Kvbeta2 NADPH turnover – biochemical, NADPH fluorescence, primary screen (AID 623;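 active = NADPH fluorescence slope more negative than the mean of all samples by about 3 SD, 99.7% confidence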;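 also: fluorescence intensity change per second fitted from 20 to 320 s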); details: Recombinant KvBeta, NADPH fluorescence decrease slope, 10 min; at 10 µM; stronger effect = lower value
[6] = target: Alpha-2C adrenergic receptor (Homo sapiens) (UniProt P18825); experiment: compounds altering alpha2C-coupled GIRK flux – cell-based, HEK293 alpha2C/GIRK1/2, thallium flux, primary screen (AID 624;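 active = fluorescence slope after compound addition differing from the mean of all screened samples at 99.7% confidence, in either direction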;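 also: slope of fluorescence ratio to pre-addition baseline per second over 15 to 24 s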); details: thallium flux BTC fluorescence, at 10 µM, actives lie on both sides
Chain of Alpha-2C adrenergic receptor (Homo sapiens) (P18825 whole entry, looked up): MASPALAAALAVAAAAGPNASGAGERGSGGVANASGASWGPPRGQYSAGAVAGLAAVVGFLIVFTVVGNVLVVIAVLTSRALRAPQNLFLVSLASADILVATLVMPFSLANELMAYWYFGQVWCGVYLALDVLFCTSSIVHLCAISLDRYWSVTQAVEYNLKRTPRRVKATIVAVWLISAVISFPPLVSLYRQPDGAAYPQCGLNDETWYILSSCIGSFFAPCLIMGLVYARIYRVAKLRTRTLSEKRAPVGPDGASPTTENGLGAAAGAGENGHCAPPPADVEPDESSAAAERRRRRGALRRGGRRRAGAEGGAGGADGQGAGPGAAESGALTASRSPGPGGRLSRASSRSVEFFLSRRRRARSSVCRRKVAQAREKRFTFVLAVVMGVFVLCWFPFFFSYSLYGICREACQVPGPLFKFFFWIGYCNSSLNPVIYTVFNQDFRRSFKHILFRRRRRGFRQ

[7] = blockers of RIG-like receptor reporter activation – cell-based, Sendai virus stimulus, luciferase, 10K MLSCN set, TLR/RLR signaling modifier project, primary screen (AID 602276;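 active = inhibition at or above 50% at 10 µM; inactive = inhibition below 50%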;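 also: firefly luciferase from ISG56 promoter only with Renilla not read in this screen; 0% = Sendai virus plus DMSO and 100% = medium plus DMSO without virus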); details: HEK293 RL24 IRF3 luciferase reporter, at 10 µM, stronger effect = higher value
[8] = TLR3 IRF3 reporter activation blockers – cell-based, poly I:C stimulus, luciferase, 10K MLSCN set, primary screen (AID 602277;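 active = inhibition of the reporter signal at or above 50%; inactive = inhibition below 50%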); details: HEK293-TLR3 RL24 IRF3 luciferase reporter, at 10 µM, stronger effect = higher value

| Compound | cell count [1] | inhibition [1] | inhibition of aggregation [2] | nuclei count [2] | inhibition [3] | nuclei count [3] | fluorescence slope [4] | NADPH fluorescence slope [5] | slope [6] | inhibition [7] | inhibition [8] |
| --- | --- | --- | --- | --- | --- | --- | --- | --- | --- | --- | --- |
| Cc1occc1C(=O)Nc1nnc(C2CCCCC2)s1 | 356 | 7.6% (inactive) | -8.9% (inactive) | 108% | 14% (inactive) | 106% | -0.526 (inactive) | -1.5e-05 (inactive) | 0.00511 (inactive) | -0.797% (inactive) | -13.3% (inactive) |
| CC(C)CSc1nc2ccccc2n1CC(N)=O | 314 | 3% (inactive) | -6.3% (inactive) | 109% | 33.6% (inactive) | 107% | -0.362 (inactive) | -4.7e-05 (inactive) | 0.00549 (inactive) | 13.3% (inactive) | 15.2% (inactive) |
| O=S(=O)(Nc1ccc2c(c1)OCO2)c1ccc(Br)s1 | 285 | -5.5% (inactive) | 14.8% (inactive) | 92.9% | 8.4% (inactive) | 95.6% | -0.31 (inactive) | 1.5e-05 (inactive) | 0.00308 (inactive) | 0.155% (inactive) | -19.3% (inactive) |
| Cc1cc(C)n(-c2ccc3cccc(NS(C)(=O)=O)c3n2)n1 | 221 | 13.2% (inactive) | -10.7% (inactive) | 76.6% | 26.7% (inactive) | 107% | -0.392 (inactive) | -3.1e-05 (inactive) | 0.00539 (inactive) | 11% (inactive) | 12.8% (inactive) |
| O=C(NC1CCN(Cc2ccccc2)CC1)C1CCN(S(=O)(=O)c2cccc3cccnc23)CC1 | 526 | -11.6% (inactive) | 7.8% (inactive) | 83.4% | -4.4% (inactive) | 99.2% | -0.561 (inactive) | 7.4e-08 (inactive) | 0.00666 (inactive) | -12.5% (inactive) | 8.2% (inactive) |
| COc1ccc(S(=O)(=O)C(C#N)c2nc3ccccc3nc2N2CCCC(C)C2)cc1 (stereo not drawn) | 714 | -5% (inactive) | -12.7% (inactive) | 92.2% | 16% (inactive) | 113% | -0.417 (inactive) | 7.1e-06 (inactive) | 0.00445 (inactive) | 13% (inactive) | 0.928% (inactive) |
| CCOC(=O)c1[nH]c2ccccc2c1NC(=O)C(CC)CC | 689 | -10.7% (inactive) | -18.7% (inactive) | 118% | -11% (inactive) | 107% | -0.466 (inactive) | -3.3e-05 (inactive) | 0.00668 (inactive) | 12.4% (inactive) | 40.3% (inactive) |
| CCOC(=O)c1ccc(NC(=O)Nc2ccn(C)n2)cc1 | 354 | 8.8% (inactive) | 11.9% (inactive) | 110% | -23.7% (inactive) | 100% | -0.383 (inactive) | -2.9e-05 (inactive) | 0.00615 (inactive) | -16.4% (inactive) | -66.8% (inactive) |
| O=c1c[n+]([O-])c2ccccc2n1OCc1c(F)cccc1F | 744 | -6% (inactive) | -13.7% (inactive) | 87.6% | -236% (inactive) | 110% | -0.425 (inactive) | -2.4e-05 (inactive) | 0.00594 (inactive) | 18% (inactive) | 24.8% (inactive) |
| CCc1ccc(NC(=O)CS(=O)CC(=O)NCC2OCCc3ccccc32)cc1 (stereo not drawn) | 698 | -4.5% (inactive) | 6.4% (inactive) | 102% | -119% (inactive) | 114% | -0.415 (inactive) | -3.6e-05 (inactive) | 0.00515 (inactive) | 9.39% (inactive) | 13.4% (inactive) |
| O=C(NCc1ccco1)c1cnc2n(c1=O)CCS2 | 188 | 4.4% (inactive) | 5.7% (inactive) | 66.8% | 7.8% (inactive) | 93.2% | -0.419 (inactive) | -1.2e-05 (inactive) | 0.00633 (inactive) | 10% (inactive) | 2.98% (inactive) |
| CC(=O)N1CCC(N(C(=O)Nc2ccc(C)c(C)c2)C2CCCC2)CC1 | 644 | -3.1% (inactive) | -11.9% (inactive) | 52.8% | -61.6% (inactive) | 106% | -0.258 (inactive) | -1.2e-06 (inactive) | 0.0055 (inactive) | 11.1% (inactive) | 15% (inactive) |
| C=CCn1c(C)cc(C(=O)CSc2nc3ccccc3o2)c1C | 615 | -8.9% (inactive) | -16.3% (inactive) | 105% | -58.1% (inactive) | 104% | -0.595 (inactive) | -5.9e-05 (inactive) | 0.00586 (inactive) | -26.5% (inactive) | -136% (inactive) |
